Experimental data published in PubChem BioAssay (NCI).
The panel holds about 83,000 compounds, 20% with a hit somewhere; the sample as a whole holds those more often.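 In brief: 96-well plates, 48 h treatment, single concentration, percent growth endpoint.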 Unmarked numbers belong to inactive results. The source made the active and inactive calls. The calls were made as follows: active = growth percent below 10; inactive = the rest.

Experiments:
Experiment in all cases: NCI-60 one-dose screen, 48 h (100 = growth as untreated, 0 = no growth, -100 = all killed)
[1] = tested on: SK-MEL-2 melanoma; conditions: 10 µM unless noted
[2] = tested on: SN12C renal; conditions: 10 µM unless noted
[3] = tested on: UO-31 renal; conditions: 10 µM unless noted
[4] = tested on: TK-10 renal; conditions: 10 µM unless noted
[5] = tested on: ACHN renal; conditions: 10 µM unless noted
[6] = tested on: CAKI-1 renal; conditions: 10 µM unless noted
[7] = tested on: A498 renal; conditions: 10 µM
[8] = tested on: HL-60(TB) leukemia; conditions: 10 µM unless noted
[9] = tested on: CCRF-CEM leukemia; conditions: 10 µM unless noted

SMILES	growth [1]	growth [2]	growth [3]	growth [4]	growth [5]	growth [6]	growth [7]	growth [8]	growth [9]
C=CC[Se]C(=O)c1ccccc1OC(C)=O	37.2%	-18.4% (active)	-53.5% (active)	12.5%	-26.6% (active)	-9.51% (active)	-3.97% (active)	-45.7% (active)	5.37% (active)
Cc1c(O)c(CN(CCCl)CCCl)cc(CN(CCCl)CCCl)c1O	110%	72.9%	70.3%	100%	42.5%	17.6%	92.4%	47.1%	41.8%
C[C@]12C[C@@H](CO)[C@H](O)C[C@@H]1CC[C@@H]1[C@@H]2CC[C@]2(C)[C@@H](O)CC[C@@H]12	86%	106%	89.6%	103%	101%	94.1%	95.1%	71%	
O=C1C=C(N2C3C4CCC(C4)C32)C(=O)C=C1c1ccccc1 (stereo not given)	87.8%	93.8%	90.8%	142%	73.4%	58%	49.3%	44.8%	0.362% (active)
CCC1(C)CC(CCNCc2ccccc2O)(c2ccc(C)cc2)CCO1 (stereo not given)	104%	105%	101%	106%	102%	106%	103%	97.3%	103%
COc1ccc(/C=C\c2cc(OC)c(OC)c(OC)c2)cc1NS(=O)(=O)c1ccc(Cl)cc1	69.5%	79.8%	55.1%	80.2%	62.2%	42.8%	47%	54.1%	78%
Nc1ccc(OCCNS(=O)(=O)c2cccc(S(=O)(=O)F)c2)c(Cl)c1	88.9%	102%	-13.3% (active)	102%	96.2%	86.8%	70.8%	98.1%	93.5%
CC12CC(=O)C3(SC#N)C(CCC4=CC(=O)CCC43C)C1CCC2=O (stereo not given)	125%	85%	39%	81.4%	49.2%	93.5%	95.3%	43.2%	
O=C1CCC2(O)[C@@H]3Cc4ccc(O)c5c4[C@]2(CCN3Cc2ccoc2)C1O5 (stereo not given in full)	106%	97.9%	78.8%	102%	98%	99.3%	108%	95%	98.5%
O=C(O)C(Cl)(Cl)C(F)(F)F	105%	104%	93.5%	98.3%	107%	95%	95.1%	110%	100%
ClCCN(CCCl)Cc1ccc(Nc2ccnc3cc(Cl)ccc23)cc1	-19.5% (active)	18.8%	34.6%	59.5%		-32.8% (active)	77.1%		
CC(=O)[O][Hg][O]C(C)=O	90.3%	106%	96.9%	138%	108%	92.3%	117%	35.2%	27.8%
COc1cc(C=C2c3ccccc3C(=O)c3ccccc32)ccc1OCCCCOc1cc2c(cc1OC)C(=O)N1CCCC1C=N2 (stereo not given)	-79.6% (active)	-68.6% (active)	-96% (active)	-70.2% (active)	-62.8% (active)	-75.5% (active)	-78.6% (active)		-24% (active)
O=C(O)c1ccc([S-])cc1.[Au+].c1ccc(CN2[CH-]N(Cc3ccccc3)C(c3ccccc3)=C2c2ccccc2)cc1	-43.2% (active)	-67.8% (active)	-79.4% (active)	-61.7% (active)	-65.7% (active)		-33.8% (active)		1.41% (active)
Cc1ccc(C(=O)NCCCOc2ccc(N)cc2Cl)cc1S(=O)(=O)F	78.7%	105%	70.7%	97.1%	105%	92.5%	82.4%		88.7%
CCCCCC1(CCBr)C(=O)NC(=O)NC1=O	105%	107%	86.7%	111%	102%		88.4%		102%

SMILES	growth [1]	growth [2]	growth [3]	growth [4]	growth [5]	growth [6]	growth [7]	growth [8]	growth [9]
CC(=O)O[C@H]1CC[C@]2(C)[C@H]3CC[C@]4(C)[C@@H](OC(C)=O)CC[C@H]4[C@@H]3[C@@H](C)[C@]2(O)C1	99.1%	101%	88.7%	112%	112%		105%		93.1%
CCc1ccccc1[C@@H]1C[C@]2(C)CCO[C@@H]2OO1	115%	98.7%	91.5%	96.9%	104%	96.5%	102%	109%	94.1%
O=C(NCCN1CC1)C(=O)NCCN1CC1	97.1%	87.3%	96.4%	83.6%	67.9%	20.9%	105%	63.1%	56.8%
CN1CCC(c2c[nH]c3ccccc23)C1 (stereo not given)	87.5%	124%	69.1%	154%	96.2%		113%	104%	98.7%
COc1ccc(/C=C\c2cc(OC)c(OC)c(OC)c2)c(NS(=O)(=O)c2ccc(F)cc2)c1O	-6.87% (active)	28.1%	48%	59.3%		20.8%		10.1%	17.4%
C=CCCCN=C=S	56%	60.1%	70%	69.1%	77.9%	83.3%	76%		50.1%
C[C@]12CCc3sc(-c4cccc(F)c4)nc3C1=CC[C@@H]1[C@@H]2CC[C@]2(C)C(=O)CC[C@@H]12	32.1%	42.9%	1.08% (active)	24%	11.9%	36.9%		34.2%	15.8%
COC(=O)[C@@H](C)C[C@H](Cc1cn(C)c2ccccc12)NC(=O)c1csc([C@@H](C[C@H](C(C)C)N(C)C(=O)[C@@H](NC(=O)[C@H]2CCCCN2C)C(C)C)OC(C)=O)n1	39%	23.5%	34.1%	28.1%	18.8%		-1.42% (active)		10.8%
O=C(c1ccccc1O)c1[nH]c(Cl)c(Cl)c1-n1c(C(=O)c2ccccc2O)cc(Cl)c1Cl	-36.9% (active)	-14.2% (active)	-3.72% (active)	6.68% (active)	-9.76% (active)	-11.1% (active)	-33.3% (active)		3.92% (active)
CCCCCCCCCCCCCC[P+](CCCCCC)(CCCCCC)CCCCCC	-3.57% (active)	-79.1% (active)	-36.6% (active)	-43.3% (active)	-26% (active)	4.01% (active)	-48.3% (active)		26.5%
COc1ccc(S(=O)(=O)N(Cc2ccc3c(c2)C=CC(C)(C)O3)c2ccccc2)cc1OC	97.1%	95.9%	67.4%	102%	61.3%	61.7%	77.8%	70.6%	72%
COC(=O)[C@@H](C)C[C@H](Cc1ccccc1)NC(=O)c1csc([C@@H](C[C@H](C(C)C)N(C)C(=O)[C@@H](NC(=O)[C@H]2CCCCN2C)C(C(F)(F)F)C(F)(F)F)OC(C)=O)n1	34.5%	28.3%	33.1%	28.5%	28.2%		-4.49% (active)	-33.7% (active)	4.93% (active)
COc1cc(C=Nc2cccc(C(=O)O)c2)ccc1N(CCCl)CCCl	108%	98.5%	84.6%	125%	81.8%	95%	102%	110%	102%
COC(=O)[C@H](Cc1ccccc1)NNC(=O)c1csc([C@@H](C[C@H](C(C)C)N(C)C(=O)[C@@H](NC(=O)[C@H]2CCCCN2C)C2CC2)OC(C)=O)n1	30.6%	24.3%	42.8%		24.8%	21.4%	-3.69% (active)	-55.4% (active)	-2.7% (active)
COc1ccc(Nc2ccnc3cc(Cl)ccc23)cc1CN(CCCl)CCCl	-46.7% (active)	2.25% (active)	-42.2% (active)	-37.5% (active)	-33.7% (active)	-63.9% (active)	-47.5% (active)	-22.3% (active)	-6.67% (active)
